± gives the standard deviation of the averaged measurements.
Test system: firefly luciferase (FLuc)
Assay: residual bioluminescent signal relative to negative control without GSH; higher = less interference (more residual luciferase signal)
Conditions: screening conditions buffer
Experimental: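 Selected metal salts at 3-4 concentrations tested on purified FLuc, NLuc or RLuc in screening buffer with 0, 0.2 or 2 mM glutathione added; 10 min enzyme pre-incubation at RT, luminescence 10 min after substrate. Signal normalised to negative control without GSH (% N_VALUE); triplicate wells.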

[1] = metal salt concentration 1 mM, glutathione 0 mM
[2] = metal salt concentration 1 mM, glutathione 0.2 mM
[3] = metal salt concentration 1 mM, glutathione 2 mM

## O=[N+]([O-])[O-].[Ag+] [silver nitrate]
Metal salt concentration 0.0001 mM, glutathione 0 mM
  residual bioluminescent signal: 58.4 ± 11%
Metal salt concentration 0.0001 mM, glutathione 0.2 mM
  residual bioluminescent signal: 63.3 ± 6%
Metal salt concentration 0.0001 mM, glutathione 2 mM
  residual bioluminescent signal: 0.242 ± 0.17%
Metal salt concentration 0.000243 mM, glutathione 0 mM
  residual bioluminescent signal: 1.26 ± 0.36%
Metal salt concentration 0.000243 mM, glutathione 0.2 mM
  residual bioluminescent signal: 64.7 ± 3.9%
Metal salt concentration 0.000243 mM, glutathione 2 mM
  residual bioluminescent signal: 0.483 ± 0.34%
Metal salt concentration 0.0005 mM, glutathione 0 mM
  residual bioluminescent signal: 0.58 ± 0.43%
Metal salt concentration 0.0005 mM, glutathione 0.2 mM
  residual bioluminescent signal: 61.9 ± 10%
Metal salt concentration 0.0005 mM, glutathione 2 mM
  residual bioluminescent signal: 0.58 ± 0.29%
[1]
  residual bioluminescent signal: 0.435 ± 0.38%
[2]
  residual bioluminescent signal: 0.918 ± 0.47%
[3]
  residual bioluminescent signal: 0.531 ± 0.3%

## O=[N+]([O-])[O-].O=[N+]([O-])[O-].[Cu+2] [copper(II) nitrate]
Metal salt concentration 0.05 mM, glutathione 0 mM
  residual bioluminescent signal: 84.5 ± 15%
Metal salt concentration 0.05 mM, glutathione 0.2 mM
  residual bioluminescent signal: 54.9 ± 3.8%
Metal salt concentration 0.05 mM, glutathione 2 mM
  residual bioluminescent signal: 0.483 ± 0.17%
Metal salt concentration 0.125 mM, glutathione 0 mM
  residual bioluminescent signal: 86.3 ± 9.3%
Metal salt concentration 0.125 mM, glutathione 0.2 mM
  residual bioluminescent signal: 19.4 ± 1.1%
Metal salt concentration 0.125 mM, glutathione 2 mM
  residual bioluminescent signal: 0.531 ± 0.34%
Metal salt concentration 0.2 mM, glutathione 0 mM
  residual bioluminescent signal: 65.3 ± 11%
Metal salt concentration 0.2 mM, glutathione 0.2 mM
  residual bioluminescent signal: 5.12 ± 2%
Metal salt concentration 0.2 mM, glutathione 2 mM
  residual bioluminescent signal: 0.628 ± 0.44%
[1]
  residual bioluminescent signal: 0.628 ± 0.47%
[2]
  residual bioluminescent signal: 0.338 ± 0.17%
[3]
  residual bioluminescent signal: 0.435 ± 0.25%

## O=[N+]([O-])[O-].O=[N+]([O-])[O-].[Zn+2] [zinc nitrate]
Metal salt concentration 0.5 mM, glutathione 0 mM
  residual bioluminescent signal: 100 ± 3.4%
Metal salt concentration 0.5 mM, glutathione 0.2 mM
  residual bioluminescent signal: 29.7 ± 6%
Metal salt concentration 0.5 mM, glutathione 2 mM
  residual bioluminescent signal: 0.435 ± 0.25%
[1]
  residual bioluminescent signal: 1.06 ± 0.55%
[2]
  residual bioluminescent signal: 0.918 ± 0.74%
[3]
  residual bioluminescent signal: 0.387 ± 0.17%
Metal salt concentration 1.20 mM, glutathione 0 mM
  residual bioluminescent signal: 0.387 ± 0.17%
Metal salt concentration 1.20 mM, glutathione 0.2 mM
  residual bioluminescent signal: 0.676 ± 0.36%
Metal salt concentration 1.20 mM, glutathione 2 mM
  residual bioluminescent signal: 0.676 ± 0.36%
Metal salt concentration 2.5 mM, glutathione 0 mM
  residual bioluminescent signal: 0.58 ± 0.29%
Metal salt concentration 2.5 mM, glutathione 0.2 mM
  residual bioluminescent signal: 0.87 ± 0.43%
Metal salt concentration 2.5 mM, glutathione 2 mM
  residual bioluminescent signal: 0.338 ± 0.34%

Source: the supplement of paper PMC11628255, “Interference of metal ions on the bioluminescent signal of firefly, Renilla, and NanoLuc luciferases in high-throughput screening assays” (Frontiers in Chemistry, 2024)
